# In the supplement of paper PMC11732987, “Enantioselective OTUD7B fragment discovery through chemoproteomics screening and high-throughput optimisation” (Communications Chemistry, 2025):
# Unmarked numbers belong to inactive results.
# Key:
# Experiment in all cases: log2 ratio of Biotin-Ahx-Ub-VS probe labelling (fragment/DMSO); higher = less target engagement (more negative = stronger competition), active = hit call of the paper (q ≤ 0.05, log2 ratio ≤ -1)
# Settings in all cases: compound concentration: 200 uM; treatment time: 3 h
# OTUD6B = target: T1, OTUD6B (UniProt Q8N6M0)
# T1 sequence (whole entry): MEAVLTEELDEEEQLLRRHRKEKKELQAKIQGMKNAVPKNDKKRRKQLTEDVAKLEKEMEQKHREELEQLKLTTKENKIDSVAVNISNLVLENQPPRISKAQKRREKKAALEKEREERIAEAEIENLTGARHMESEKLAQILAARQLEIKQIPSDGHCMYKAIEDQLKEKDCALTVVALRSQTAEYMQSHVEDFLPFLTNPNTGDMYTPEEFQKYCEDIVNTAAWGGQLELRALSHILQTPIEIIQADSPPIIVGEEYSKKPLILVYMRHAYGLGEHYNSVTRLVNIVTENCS
# Summary of the method: (§1)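 HEK293T lysate in Tris/CHAPS/IGEPAL buffer with protease inhibitors (495 µg per sample) was given fragment at 200 µM or vehicle for 3 h, in triplicate. It then received Biotin-Ahx-Ub-VS at 0.5 µM final for 1 h. Labelled DUBs were NeutrAvidin-enriched, digested with LysC and trypsin, and run by diaPASEF LC-MS/MS. Values are average log2 fragment/vehicle ratios by unpaired t-test on global-median-normalised Spectronaut quantities of proteins with ≥2 unique peptides.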
# OTUD7B = target: T2, OTUD7B (UniProt Q6GQQ9)
# T2 sequence (whole entry): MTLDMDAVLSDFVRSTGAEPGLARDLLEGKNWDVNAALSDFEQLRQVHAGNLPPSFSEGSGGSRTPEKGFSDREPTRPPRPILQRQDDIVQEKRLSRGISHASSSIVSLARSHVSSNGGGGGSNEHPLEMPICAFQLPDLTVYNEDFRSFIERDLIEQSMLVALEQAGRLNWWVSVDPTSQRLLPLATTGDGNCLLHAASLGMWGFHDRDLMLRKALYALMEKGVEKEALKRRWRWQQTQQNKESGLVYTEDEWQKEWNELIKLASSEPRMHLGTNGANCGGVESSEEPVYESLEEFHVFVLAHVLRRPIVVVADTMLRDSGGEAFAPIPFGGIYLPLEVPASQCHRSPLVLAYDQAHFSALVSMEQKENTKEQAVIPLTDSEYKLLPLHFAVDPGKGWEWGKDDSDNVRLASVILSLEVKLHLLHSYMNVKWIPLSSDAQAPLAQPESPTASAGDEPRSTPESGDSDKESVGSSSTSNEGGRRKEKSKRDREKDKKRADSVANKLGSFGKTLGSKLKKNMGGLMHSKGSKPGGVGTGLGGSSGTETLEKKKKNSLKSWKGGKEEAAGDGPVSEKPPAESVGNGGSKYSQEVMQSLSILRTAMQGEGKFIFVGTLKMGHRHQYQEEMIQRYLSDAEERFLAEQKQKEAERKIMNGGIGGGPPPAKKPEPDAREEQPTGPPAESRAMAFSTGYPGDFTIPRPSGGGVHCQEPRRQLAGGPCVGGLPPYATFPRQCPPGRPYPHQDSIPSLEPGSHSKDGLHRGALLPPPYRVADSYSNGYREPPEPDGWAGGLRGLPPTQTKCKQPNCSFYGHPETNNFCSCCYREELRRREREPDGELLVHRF
# Summary of the method: as §1
# PRPF8 = PRPF8 (UniProt Q6P2Q9)
# Summary of the method: as §1
# PSMD7 = target: T3, PSMD7 (UniProt P51665)
# T3 sequence (whole entry): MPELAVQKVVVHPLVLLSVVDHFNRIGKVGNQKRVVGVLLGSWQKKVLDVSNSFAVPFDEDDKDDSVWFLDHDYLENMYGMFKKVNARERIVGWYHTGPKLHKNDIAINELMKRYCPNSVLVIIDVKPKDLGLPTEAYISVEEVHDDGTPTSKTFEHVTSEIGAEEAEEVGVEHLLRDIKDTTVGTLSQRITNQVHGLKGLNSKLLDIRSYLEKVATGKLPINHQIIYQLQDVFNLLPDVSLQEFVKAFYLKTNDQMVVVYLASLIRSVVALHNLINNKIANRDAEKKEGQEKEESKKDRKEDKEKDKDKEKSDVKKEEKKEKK
# Summary of the method: as §1
# UCHL1 = UCHL1 (UniProt P09936)
# Chain of UCHL1 (P09936 whole entry, looked up): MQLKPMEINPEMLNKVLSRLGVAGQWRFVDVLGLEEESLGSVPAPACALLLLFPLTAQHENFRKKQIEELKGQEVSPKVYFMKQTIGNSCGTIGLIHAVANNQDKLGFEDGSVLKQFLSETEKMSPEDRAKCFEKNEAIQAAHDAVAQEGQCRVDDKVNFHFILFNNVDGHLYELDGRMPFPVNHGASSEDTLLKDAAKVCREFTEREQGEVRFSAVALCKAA
# Summary of the method: as §1
# UCHL3 = target: T4, UCHL3 (UniProt P15374)
# T4 sequence (whole entry): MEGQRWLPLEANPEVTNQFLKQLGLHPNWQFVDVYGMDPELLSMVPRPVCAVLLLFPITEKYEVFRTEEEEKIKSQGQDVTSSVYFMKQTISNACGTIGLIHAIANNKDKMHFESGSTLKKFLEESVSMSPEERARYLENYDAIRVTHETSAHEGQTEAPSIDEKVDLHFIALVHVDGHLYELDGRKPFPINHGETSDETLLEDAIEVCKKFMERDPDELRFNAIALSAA
# Summary of the method: as §1
# UCHL5 = target: T5, UCHL5 (UniProt Q9Y5K5)
# T5 sequence (whole entry): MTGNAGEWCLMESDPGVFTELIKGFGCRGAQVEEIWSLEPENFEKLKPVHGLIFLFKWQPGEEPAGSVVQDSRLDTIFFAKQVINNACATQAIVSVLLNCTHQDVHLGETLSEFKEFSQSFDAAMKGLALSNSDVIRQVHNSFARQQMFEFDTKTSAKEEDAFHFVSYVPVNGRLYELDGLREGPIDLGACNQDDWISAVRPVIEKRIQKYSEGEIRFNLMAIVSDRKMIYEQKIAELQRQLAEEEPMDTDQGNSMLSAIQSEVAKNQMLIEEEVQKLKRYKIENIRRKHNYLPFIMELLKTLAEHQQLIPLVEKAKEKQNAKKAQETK
# Summary of the method: as §1
# USP10 = USP10 (UniProt Q14694)
# Chain of USP10 (Q14694 whole entry): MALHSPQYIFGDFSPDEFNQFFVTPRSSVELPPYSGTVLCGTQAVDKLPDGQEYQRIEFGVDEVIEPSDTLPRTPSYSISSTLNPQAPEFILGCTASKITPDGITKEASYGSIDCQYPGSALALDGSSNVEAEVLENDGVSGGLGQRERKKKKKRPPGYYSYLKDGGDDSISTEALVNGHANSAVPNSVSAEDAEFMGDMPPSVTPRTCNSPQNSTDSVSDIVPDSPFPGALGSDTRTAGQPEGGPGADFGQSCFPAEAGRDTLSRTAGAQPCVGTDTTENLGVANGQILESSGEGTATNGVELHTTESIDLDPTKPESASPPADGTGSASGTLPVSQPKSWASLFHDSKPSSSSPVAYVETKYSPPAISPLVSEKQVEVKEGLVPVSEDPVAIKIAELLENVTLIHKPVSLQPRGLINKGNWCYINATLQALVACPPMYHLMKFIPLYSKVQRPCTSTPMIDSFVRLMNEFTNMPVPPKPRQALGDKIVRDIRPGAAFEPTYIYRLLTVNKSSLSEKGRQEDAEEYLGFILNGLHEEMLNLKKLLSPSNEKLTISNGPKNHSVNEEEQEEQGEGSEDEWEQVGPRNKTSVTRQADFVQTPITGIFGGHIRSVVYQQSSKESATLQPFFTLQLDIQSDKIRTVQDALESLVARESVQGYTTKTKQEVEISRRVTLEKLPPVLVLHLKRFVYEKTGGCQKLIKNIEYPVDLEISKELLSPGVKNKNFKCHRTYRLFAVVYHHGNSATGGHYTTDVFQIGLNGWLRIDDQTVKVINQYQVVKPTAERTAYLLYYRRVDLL
# Summary of the method: as §1
# USP15 = target: T6, USP15 (UniProt Q9Y4E8)
# T6 sequence (whole entry): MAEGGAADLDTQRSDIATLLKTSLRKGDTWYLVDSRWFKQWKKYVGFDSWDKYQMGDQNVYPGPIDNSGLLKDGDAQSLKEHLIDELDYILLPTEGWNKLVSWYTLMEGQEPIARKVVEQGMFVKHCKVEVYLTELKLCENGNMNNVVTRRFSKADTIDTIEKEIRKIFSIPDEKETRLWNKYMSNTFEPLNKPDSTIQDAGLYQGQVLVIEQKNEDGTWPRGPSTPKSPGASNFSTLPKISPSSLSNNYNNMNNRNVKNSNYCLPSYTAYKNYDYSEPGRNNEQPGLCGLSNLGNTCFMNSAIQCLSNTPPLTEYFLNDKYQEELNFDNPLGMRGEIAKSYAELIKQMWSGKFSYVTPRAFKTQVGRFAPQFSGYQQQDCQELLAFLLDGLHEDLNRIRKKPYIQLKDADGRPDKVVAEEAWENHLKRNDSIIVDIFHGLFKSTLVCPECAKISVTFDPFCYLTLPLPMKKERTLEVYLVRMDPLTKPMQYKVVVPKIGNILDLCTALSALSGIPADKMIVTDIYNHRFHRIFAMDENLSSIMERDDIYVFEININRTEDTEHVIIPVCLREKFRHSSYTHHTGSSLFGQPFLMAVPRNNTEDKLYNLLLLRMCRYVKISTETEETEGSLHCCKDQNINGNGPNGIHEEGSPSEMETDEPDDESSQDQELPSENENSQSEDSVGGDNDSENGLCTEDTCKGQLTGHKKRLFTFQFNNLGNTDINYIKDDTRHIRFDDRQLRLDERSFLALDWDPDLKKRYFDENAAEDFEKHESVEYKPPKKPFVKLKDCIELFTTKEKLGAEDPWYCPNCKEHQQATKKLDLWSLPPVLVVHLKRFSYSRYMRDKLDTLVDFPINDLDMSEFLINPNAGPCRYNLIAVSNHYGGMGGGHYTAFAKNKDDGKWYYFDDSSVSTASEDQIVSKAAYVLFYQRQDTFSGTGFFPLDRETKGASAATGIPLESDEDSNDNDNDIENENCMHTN
# Summary of the method: as §1
# USP16 = USP16 (UniProt Q9Y5T5)
# Chain of USP16 (Q9Y5T5 whole entry, looked up): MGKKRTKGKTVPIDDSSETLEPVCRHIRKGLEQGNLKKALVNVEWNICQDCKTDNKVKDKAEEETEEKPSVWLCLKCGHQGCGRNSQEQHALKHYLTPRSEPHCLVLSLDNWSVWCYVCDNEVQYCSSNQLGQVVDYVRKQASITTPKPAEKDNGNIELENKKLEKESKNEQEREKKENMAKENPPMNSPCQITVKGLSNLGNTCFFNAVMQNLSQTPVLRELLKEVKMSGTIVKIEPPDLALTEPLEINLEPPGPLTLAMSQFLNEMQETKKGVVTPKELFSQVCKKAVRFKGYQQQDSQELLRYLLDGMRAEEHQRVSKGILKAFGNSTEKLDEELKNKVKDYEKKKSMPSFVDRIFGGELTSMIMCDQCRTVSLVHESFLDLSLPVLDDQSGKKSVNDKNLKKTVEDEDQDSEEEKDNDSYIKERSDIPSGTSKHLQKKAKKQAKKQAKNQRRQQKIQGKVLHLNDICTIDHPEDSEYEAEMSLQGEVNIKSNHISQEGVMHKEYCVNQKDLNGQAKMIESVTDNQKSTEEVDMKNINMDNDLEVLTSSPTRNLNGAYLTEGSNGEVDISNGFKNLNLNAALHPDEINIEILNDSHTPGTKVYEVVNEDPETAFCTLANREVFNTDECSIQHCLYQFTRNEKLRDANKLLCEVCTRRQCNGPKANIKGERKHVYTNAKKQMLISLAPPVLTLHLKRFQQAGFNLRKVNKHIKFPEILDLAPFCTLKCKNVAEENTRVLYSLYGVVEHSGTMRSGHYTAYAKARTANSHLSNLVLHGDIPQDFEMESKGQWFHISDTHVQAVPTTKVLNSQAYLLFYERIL
# Summary of the method: as §1
smiles,measurement,setting,value
CC(NC(=O)CCl)c1noc(Cc2ccccc2)n1 (stereo not given),log2 ratio of Biotin-Ahx-Ub-VS probe labelling,OTUD6B,-0.409
same,log2 ratio of Biotin-Ahx-Ub-VS probe labelling,OTUD7B,-0.724
same,log2 ratio of Biotin-Ahx-Ub-VS probe labelling,PRPF8,0.0633
same,log2 ratio of Biotin-Ahx-Ub-VS probe labelling,PSMD7,-0.49
same,log2 ratio of Biotin-Ahx-Ub-VS probe labelling,UCHL1,-1.97 (active)
same,log2 ratio of Biotin-Ahx-Ub-VS probe labelling,UCHL3,-0.00714
same,log2 ratio of Biotin-Ahx-Ub-VS probe labelling,UCHL5,-0.344
same,log2 ratio of Biotin-Ahx-Ub-VS probe labelling,USP10,0.046
same,log2 ratio of Biotin-Ahx-Ub-VS probe labelling,USP15,-0.331
same,log2 ratio of Biotin-Ahx-Ub-VS probe labelling,USP16,-0.296
